Compounds without any hit were thinned out: in the full panel of roughly 83,000, 20% have a hit.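 Single-concentration screen, 48 h exposure, 96-well plates. Endpoint: percent growth. Below 10 = active.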 Calls of active or inactive are those of the source.

For the assay, the system named is CAKI-1 renal. Put plainly: NCI-60 one-dose screen, 48 h (100 = growth as untreated, 0 = no growth, -100 = all killed). Particulars: 10 µM unless noted. The protocol:
Growth inhibition of the CAKI-1 human tumor cell line is measured as a screen for anti-cancer activity. Cells are grown in 96 well plates and exposed to the test compound for 48 hours. Compounds are tested at a single concentration, which is 10^-5 M for most compounds. The reported endpoint is percent growth (GI% or GIPRCNT), where numbers from 0 - 100% represent growth inhibition, and numbers from -100% - 0 represent cell death. For example, a value of 40 represents 60% growth inhibition. A value of 0 means no net growth occurred over the course of the experiment. A value of -40 indicates 40% of cells at the beginning of the experiment died by the end of the experiment. A value of -100 means all cells are dead at the end of the experiment.
NCI-60 Human Tumor Cell Lines Screen was performed using the standard one-dose NCI protocol, which is described in more detail at https://dtp.cancer.gov/discovery_development/nci-60/default.htm.
Compounds with GIPRCNT values below 10 were considered active. Activity score was based on GIPRCNT using the following formula: […]
Score is 0 for GIPRCNT values of 100 or above, 50 for GIPRCNT values of 0, and 100 for GIPRCNT values of -100.
Take `COc1ccc(/C=C(/C(=O)n2cnnn2)c2cc(OC)c(OC)c(OC)c2)cc1`: the growth is 36.1% (inactive).

Turning to `COc1ccccc1C(=O)Nc1cccc(NC(=O)c2ccoc2C)c1`, the growth was 40.6% (inactive).

On to `COc1ccc(/C=C/c2c(C(=O)/C=C/c3ccccc3)c(C)nc3ccccc23)cc1`, for which the growth is 20.9% (inactive).

For the compound `CC(=O)/C(=C/c1ccc([N+](=O)[O-])cc1)C(=O)c1ccccc1`, the growth was 96.3% (inactive).

On to `O=C(Nc1ncc(Cc2cc(C(F)(F)F)ccc2Cl)s1)c1cccs1`, for which the growth was 41.7% (inactive).

As to `CNC1=C([N+](=O)[O-])C(c2ccc(OC)cc2)C(C#N)=C(c2cccs2)O1` (stereo not given), the growth is 94.2% (inactive).

As for `COc1ccc(C2=CC(c3cc(OC)c(OC)c(OC)c3)n3ncnc3N2)cc1` (stereo not given), the growth was 21.7% (inactive).

Turning to `C=C(CNCCO)[C@@H]1CC[C@]2(CO)CC[C@]3(C)[C@H](CC[C@@H]4[C@@]5(C)CCC(N)C(C)(C)[C@@H]5CC[C@]43C)[C@@H]12` (stereo not given in full), the growth was 54.1% (inactive).

Take `COc1ccc(Cn2cc3c(c2-c2ccccc2)CCc2cnoc2-3)cc1`: the growth was 34% (inactive).

Take `C[C@H](CCCC(=O)NCC#CCN1CCN(C)CC1)[C@H]1CC[C@H]2[C@@H]3CC[C@@H]4CC(=O)CC[C@]4(C)[C@H]3CC[C@]12C`: the growth was 108% (inactive).

`CNC(=O)c1ccccc1Nc1nc(Nc2cc(OC)c(OC)c(OC)c2)ncc1Br`: the growth was 2.5% (active).

`COc1ccc(Cn2cc(C(=O)N=Nc3c(O)[nH]c4c(C)cccc34)nn2)cc1`: the growth is 77.1% (inactive).

As for `CCOC(=O)c1c(C)nc2ccccc2c1/C=C/c1ccccc1`, the growth is 59.5% (inactive).

With `Cc1ccc2nc(-c3ccc(C(=O)NNC(=S)Nc4ccccc4)cc3)[nH]c2c1`, the growth was 95.3% (inactive).

`Cc1c2ccncc2c(C)c2c1c1cc(CO)ccc1n2C`: the growth is 8.35% (active).

For `NNCCc1ccc(NC(=O)CCCc2ccc(C(=O)Nc3ccccc3N)cc2)cc1`, the growth is 80.6% (inactive).

In the case of `N#Cc1cccc(C2C3=C(COC3=O)N(CCO)c3cc4c(cc32)CCC4)c1` (stereo not given), the growth is 34.7% (inactive).

For `CCCCNC(=O)Oc1ccc(/C(=C(/C)Cc2ccc(OC)cc2)c2ccc(OCCN3CCCCCC3)cc2)cc1`, the growth is 83.5% (inactive).

For the compound `CCc1ccc(CCC(=O)Nc2ncc(Cc3cc(Cl)ccc3Cl)s2)o1`, the growth is 23.9% (inactive).

Take `Oc1c(CN2CCC(N3CCCCC3)CC2)cc(Cc2cc(CN3CCC(N4CCCCC4)CC3)c(O)c3ncccc23)c2cccnc12`: the growth was 25.5% (inactive).

`O=C1/C(=C2\SC(=S)N(C3CC3)C2=O)SC(=S)N1C1CC1`: the growth is 91.3% (inactive).

Regarding `O=C(N/N=C\c1cccc([N+](=O)[O-])c1)N/N=C/c1cccc([N+](=O)[O-])c1`, the growth is 95.8% (inactive).

For the compound `COc1ccc2[nH]cc(-c3nc(-c4c[nH]c5c(Cl)nccc45)cs3)c2c1`, the growth is 61.6% (inactive).

For the compound `C[C@]1(O)CC(=O)[C@]2(O)C3=C(C=C[C@]2(O)C1)C(=O)c1c(O)cccc1C3=O`, the growth was -59.8% (active).

In the case of `Cc1nn(-c2ccccc2)c(N)c1N=C1NC(=O)/C(=C/c2ccc(Br)cc2)S1`, the growth is 68% (inactive).

As to `COc1ccc(C(=O)Cn2c(C(=O)c3ccc(Cl)cc3)nc3ccccc32)cc1`, the growth is 63.5% (inactive).

`S=c1nc2oc(-c3ccccc3)c(-c3ccccc3)c2c(/N=C\c2ccco2)[nH]1`: the growth was 92.3% (inactive).

For the compound `C=C(C)[C@@H]1CC[C@]2(COC(C)=O)CC[C@]3(C)[C@H](CC[C@@H]4[C@@]5(C)CCCN(C(C)=O)C(C)(C)[C@@H]5CC[C@]43C)[C@@H]12`, the growth is 24.3% (inactive).

In the case of `CCOc1cccc(/C=N/NC(=O)c2cccc(Nc3ccnc(C(F)(F)F)c3)c2)c1O`, the growth was 18.3% (inactive).

Regarding `O=C1c2ccccc2C(=O)c2c1cc1c(c2[N+](=O)[O-])OCO1`, the growth was 2.82% (active).

In the case of `CC(C)(C)c1cc(Cl)c(O)c(CNCCO)c1`, the growth was 94.1% (inactive).

`CC1=C(C(=O)Nc2nc(-c3ccc(Cl)cc3)cs2)[C@H](c2ccc(O)cc2)NC(=O)N1`: the growth was 91% (inactive).

Consider `O=C(NNC(=O)c1nc2cc(F)ccc2n2cccc12)c1cnccn1`, for which the growth is 27.9% (inactive).

As for `O=C(/C=C/C12c3ccccc3C(c3ccccc31)C1C(=O)NC(=O)C12)c1ccc(Br)cc1` (stereo not given), the growth is 56.4% (inactive).

As for `CC(C)N1C(=O)/C(=c2\sc3n(c2=O)C2C(NN=3)N(C)C(=O)N2C)c2ccccc21` (stereo not given), the growth was 28.6% (inactive).

For `Cc1ccc(C(=O)c2ccc(CC(=O)NN3C(=O)c4ccccc4C3=O)n2C)cc1`, the growth was 87.4% (inactive).

In the case of `OCCNCCNC(Cc1ccc(Cl)cc1)c1ccccc1` (stereo not given), the growth is 84.3% (inactive).

On to `O=C(NC(Cc1nnc2n(Cc3ccccc3)c(=O)c3c4c(sc3n12)CCCC4)c1ccccc1)c1ccccc1` (stereo not given), for which the growth was 101% (inactive).

Turning to `CN1CCN(Cc2ccc(NC(=O)c3cncc(C#Cc4cnc5ccc(Cl)nn45)c3)cc2C(F)(F)F)CC1`, the growth was -13.6% (active).

For `O=C1c2ccccc2C(=O)C1c1ccc(Br)cc1`, the growth was 82.8% (inactive).
